Source: PubChem BioAssay (National Center for Advancing Translational Sciences (NCATS))
Only a selection was taken, and hits are over-represented in it overall.
Eya2 phos inh: Eya2 (human) phosphatase inhibition; 0.006% of 330,000 active; O00167; AID 488837; Potency, µM (series often up to 76.9 µM), for the others: at the top dose activity, negative = inhibition, usual class: inhibitors; recombinant Eya2, OMFP fluorescence dephosphorylation (OMFP is methylfluorescein phosphate); also: % is scaled to controls: 0 for no effect and ±100 for the full control effect
Target sequence (O00167 whole entry, looked up): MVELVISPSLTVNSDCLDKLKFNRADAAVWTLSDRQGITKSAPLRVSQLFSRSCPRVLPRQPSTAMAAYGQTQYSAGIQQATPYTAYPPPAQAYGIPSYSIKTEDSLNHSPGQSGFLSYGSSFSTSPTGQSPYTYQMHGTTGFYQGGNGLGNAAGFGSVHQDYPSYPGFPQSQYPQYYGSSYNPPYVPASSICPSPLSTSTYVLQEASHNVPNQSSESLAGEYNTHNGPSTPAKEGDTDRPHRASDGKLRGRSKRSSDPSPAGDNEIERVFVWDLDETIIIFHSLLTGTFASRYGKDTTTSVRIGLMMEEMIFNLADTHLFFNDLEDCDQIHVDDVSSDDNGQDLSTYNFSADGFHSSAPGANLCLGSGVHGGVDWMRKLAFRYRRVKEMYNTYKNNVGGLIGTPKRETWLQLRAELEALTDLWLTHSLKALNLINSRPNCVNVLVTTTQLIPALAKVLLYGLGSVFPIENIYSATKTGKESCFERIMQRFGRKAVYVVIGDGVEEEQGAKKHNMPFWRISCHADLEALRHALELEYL
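Eya2 (0.2 uM) preincubated 10 min at ambient with compound, then OMFP substrate added at 50 uM; 10 min reaction in 50 mM HEPES pH 7.5, 50 mM NaCl, 5 uM MgCl2, 0.05% BSA, 1 mM DTT. Fluorescence read at Ex 485/Em 525 nm.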
Mm-Cpn inhibitor: M. maripaludis TRiC chaperonin inhibition; Potency, µM (series often up to 76.9 µM), without a hit: top-dose activity, negative = inhibition, most hits filed as inhibitors; 0.031% of 330,000 active; AID 504842; purified Mm-Cpn ATPase, ADP Transcreener TR-FRET; also: % is scaled to controls: 0 for no effect and ±100 for the full control effect; nearly all actives have a fitted effect of over 80% in size
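Quantitative HTS used 25 nM Mm-CPN and 10 uM ATP in magnesium/KCl Tris buffer, pH 7.4, with 1 mM DTT. Hydrolysis ran 30 min at 37°C; ADP was read by HTRF.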
USP2a block: USP2a (human) protease inhibition; O75604; USP2 core, Ub-CHOP2 coupled fluorogenic reporter, 485/531; Potency, µM (titrated, usually from 38.3 µM), inactives show top-dose activity change, negative = inhibition, usual class: inhibitors; 0.01% of 330,000 active;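 also: plate controls were DMSO wells for no effect and full inhibition by NEM control for full effect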
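USP2 core (10nM final) preincubated 30min RT with compound in 20mM Tris-HCl pH 8.0, 2mM CaCl2, 2mM beta-mercaptoethanol, 0.05% CHAPS; 25nM Ub-CHOP2 plus 25nM reporter substrate added, fluorescence (Ex485/Em531) read after 60min.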
a7 integrin act: activates integrin-mediated alleviation for muscular dystrophy; alpha7betagal myoblasts, beta-gal FDG fluorescence, 48 h; Potency, µM (series often up to 38.3 µM), inactives show top-dose activation, hits mostly activators; 0.064% of 350,000 active; AID 624291;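 also: 100% = response of the positive control SU9516; nearly all actives have a fitted effect of over 60% in size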
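Alpha7betagal+/- myoblasts (passage 13) were plated 16-24 hr, then exposed to compounds (1:260 dilution of DMSO stock) for 48 hours at 37C. After MPER lysis, β-galactosidase reporter activity was read as FDG fluorescence (ex 480/em 540) after 30 minutes.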
p53 reactivator: re-activators of mutant p53; H1299 p53-A138V BP100-luciferase reporter, luminescence, 24 h; Potency, µM (doses to about 92.2 µM), without a hit: at the top dose activity change, positive = activation, usual class: activators; 0.063% of 320,000 active; also: % of control where 0% means no effect; nearly all actives have a fitted effect of over 45% in size
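p53-null H1299 cells stably carrying temperature-sensitive p53-A138V and a BP100-luciferase reporter were pinned with compounds (4-point, 1:5 series) and held 24 hrs at 37 deg C. Luminescence was read 10 min after detection reagent.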
ClpP mod: qHTS Assay for Activators of ClpP | ATP-dependent Clp protease proteolytic subunit (Bacillus subtilis (strain 168)), P80244 | 1.9% of 340,000 active | purified B. subtilis ClpP, FRET peptide cleavage, 20 min | Potency, µM (doses to about 57.5 µM), without a hit: at the top dose activity change, negative = active; active = well fitted falling curve with a large enough effect; inconclusive = small, poorly fitted or top-dose-only effect; inactive = no such curve, though single readings can be large or run the other way; also: the source files actives as falling curves though it sought activators and does not explain the sign; nearly all actives have a fitted effect of over 65% in size
Target sequence (P80244 whole entry, looked up): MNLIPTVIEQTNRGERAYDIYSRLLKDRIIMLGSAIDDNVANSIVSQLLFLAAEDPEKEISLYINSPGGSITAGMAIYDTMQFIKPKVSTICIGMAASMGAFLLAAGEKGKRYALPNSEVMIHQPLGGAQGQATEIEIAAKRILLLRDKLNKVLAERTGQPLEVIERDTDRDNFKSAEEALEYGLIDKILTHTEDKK
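FRET quenching reversal measured ClpP activation: 10 microg/mL B. subtilis ClpP at pH 8 with the FRET-FV decapeptide, read at 430 nm after 320 nm excitation. The 20-min minus 0-min signal was scaled between DMSO/no-enzyme wells and ADEP (5.8 microM final).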
An asterisk follows results filed as active; ? = inconclusive; nt = no result shown; ! = not confirmed by another sample; [ ] = dose if it differs, or a comment. Unless noted, calls follow the shape of the dose curve; as a rule, active = well fitted curve in the direction sought with a large enough effect; inconclusive = small, poorly fitted or top-dose-only effect, or another doubt; inactive = no such curve, though single readings can be large; an effect the other way counts as inactive or inconclusive. Potency is read from the fitted curve at half-maximal effect.

SMILES | Eya2 phos inh | Mm-Cpn inhibitor | USP2a block | a7 integrin act | p53 reactivator | ClpP mod
CC(=O)Nc1ccc(NC(=O)c2nc(SCc3ccccc3F)ncc2Cl)cc1 | nt | nt | nt | nt | nt | -30%
COC(=O)c1oc2ccc(OC)cc2c1N | -1% | 1% | -1% | 5% | ? | 16µM*
CN1CCN(c2oc(-c3ccc(OCc4ccc(Cl)cc4)cc3)nc2C#N)CC1 | nt | nt | nt | nt | nt | -22%
O=C(O)CCn1c2c(c3ccccc31)CCCC2 | 5% | -4% | -1% | 20% | -7% | 25µM*
COc1cccc(CN2CCC(C(=O)N3CCN(Cc4ccc5c(c4)OCO5)CC3)CC2)c1OC | 4% | -1% | -1% | -16% | 9% | 18µM*
CCCCCOC(=O)Cc1c(O)c2ccccc2[nH]c1=O | -4% | -1% | 1% | -1% | 2% | 16µM*
O=C(Nc1cc2nn(-c3ccccc3)nc2cc1Cl)c1ccco1 | -3% | 0% | 1% | 17% | 46% | -17%
COc1cccc(CNC(=O)CSc2nc(=O)n(Cc3ccncc3)c3c2CCC3)c1 | 6% | -3% | 1% | -28% | 1% | 13µM*
O=S(=O)(c1ccc(F)cc1)N1CCN(c2nc(-c3cccs3)nc3ccccc23)CC1 | nt | nt | nt | nt | nt | 4%
C(=Nc1ccc2ccccc2n1)c1cccnc1 | nt | nt | nt | nt | nt | 3%
CCn1c(CSc2nc3ccccc3[nH]2)nc2cc(C(=O)O)ccc21 | -1% | -5% | 3% | 15% | -1% | 35µM*
CCOC(=O)COc1ccc(-c2nnc(-c3ccccc3)o2)cc1 | -8% | -4% | -2% | 6% | 4% | ?
CSc1ccccc1-c1nnc(-c2ccc(C)cc2)o1 | -14% | -3% | -2% | -6% | 12% | -27%
CCC(=O)Oc1ccc(C(=O)Nc2ccc3c(c2)C(=O)N(C2CCCCC2)C3=O)cc1 | 2% | 1% | 2% | -18%[7.66 µM] | -2% | 25µM*
CCCc1nn2c(=O)cc(COC(=O)c3cccc(NC(=O)c4ccc(OCC)cc4)c3)nc2s1 | nt | nt | nt | nt | nt | 5%
O=C(COC(=O)Cn1nnc2ccccc21)Nc1ccccc1Br | 0% | -1% | -6% | -26% | -1% | 28µM*
Cc1cccc2cc(CN(Cc3ccccc3)Cc3nnnn3Cc3ccccc3)c(=O)[nH]c12 | nt | nt | nt | nt | nt | -25%
COc1ccccc1CNC(=O)C1CCN(C2=NS(=O)(=O)C(c3ccc(C)c(C)c3)=C2C)CC1 | nt | nt | nt | nt | nt | 0%
N#Cc1c(N)nc(SCC(=O)NC2CCCCC2)c(C#N)c1-c1ccc(Cl)cc1 | 17% | -1% | 2% | 19% | 20% | 28µM*
CCOC(=O)c1[nH]c(C)c(CCC(=O)Nc2ccc(N(CC)CC)cc2C)c1C | nt | nt | nt | nt | nt | 3%
CNc1ccc(/C=C2\C=Cc3ccccc32)cc1Cl | nt | nt | nt | nt | nt | -3%
CCCN1CNc2c(c(=O)[nH]c(=S)n2CCc2ccc(Cl)cc2Cl)C1 | nt | nt | nt | nt | nt | -3%
COc1nccc(NCc2ccccc2)c1C#N | nt | nt | nt | 10µM* | nt | -4%
CC1=C(C(=O)Nc2ccccc2C)C(c2ccc[nH]2)n2ncnc2N1 (centres undefined) | nt | nt | nt | nt | nt | -6%
CCCCNC(=S)N(Cc1c(C)noc1C)c1ccccc1 | 11% | 5% | 2% | 3% | 17% | 4µM*
SMILES | Eya2 phos inh | Mm-Cpn inhibitor | USP2a block | a7 integrin act | p53 reactivator | ClpP mod
CCOc1cccc(C2C=C(c3ccc4c(c3)OCO4)NC(c3ccc(Br)cc3)N2)c1O (centres undefined) | nt | nt | nt | nt | nt | -1%
CCCOC1CCCN(C(=O)CCc2nnc(-c3ccc4c(c3)OCO4)o2)C1 (centres undefined) | 5% | -1% | 2% | 2% | ? | 20µM*
Cc1ccc2cc(C(c3nnnn3C3CCCC3)N(Cc3ccccc3)Cc3ccco3)c(=O)[nH]c2c1 (centres undefined) | 18%[15.4 µM] | -6% | -4% | 2% | ? | 22µM*
O=C1CCCc2c1cc(C(=O)NCc1ccco1)c(=O)n2-c1ccc(Cl)cc1 | -9% | 0% | 0% | 15% | 1% | 20µM*
Cc1cccc(-c2cc(C(=O)Nc3cccnc3)c3ccccc3n2)c1 | -11% | -2% | 1% | 14% | -26% | 1%
CCc1ccc(/C=N/NC(=O)c2cc(C)on2)s1 | 2% | 2% | 1% | 24% | ? | 2.8µM*
Cn1c2ccc(F)cc2c2ncn(Cc3ccco3)c(=O)c21 | 18% | 0% | 3% | -29% | -5% | 25µM*
CCOC(=O)N/N=C1\CCc2ccccc21 | 3% | 0% | 4% | -11% | ? | 32µM*
Ic1ccc(Nc2nc(NCCN3CCOCC3)nc(N3CCOCC3)n2)cc1 | nt | nt | nt | nt | nt | 1%
COc1ccccc1C1NC(c2ccc3c(c2)OCO3)=CC(c2ccccc2O)N1 (centres undefined) | nt | nt | nt | nt | nt | -13%
CCCN1CNc2c(c(=O)[nH]c(=S)n2CCc2ccccc2Cl)C1 | nt | nt | nt | nt | nt | 0%
COc1ccc(N2C(=O)C(Cl)=C(Nc3ccccc3O)C2=O)cc1 | -29% | 1% | 5% | -26% | ? | 32µM*
CC(C)c1cc(NCCCN2CCOCC2)n2c(nc3ccccc32)c1C#N | -7% | -2% | -6% | 0% | -6% | 28µM*
CCOC(=O)c1ccccc1NC(=O)N[C@@H](C)C(=O)OC | 9% | 0% | 3% | 8% | -4% | 20µM*
CC(C#N)(NC(=O)COC(=O)c1ccccc1NCCO)C1CC1 (centres undefined) | -17% | -6% | 0% | 13% | 3% | 25µM*
Cc1ncc(CO)c(/C=N/NC(=O)c2ccc(O)cc2)c1O | 1% | -16% | 4% | 9% | 14% | ?
C=CCc1ccccc1OCc1nc2ccc(C)cc2[nH]1 | nt | nt | nt | nt | nt | -1%
Cc1ccc(NC(=O)NCc2nc3ccccc3n2C)cc1 | -1% | 2% | 1% | 4.5µM* | -4% | nt
COc1ccc2[nH]c(=O)c(CN(Cc3cccnc3)C(=O)Nc3ccccc3)cc2c1 | -9% | 1% | -1% | 4% | -7% | 32µM*
Cn1c2ccccc2c2cc(/C=N/NC(=O)c3cc(O)cc(O)c3)ccc21 | -1% | -4% | 1% | 1% | -11% | 4%
Cc1ccc(-c2oc3ncnc(N)c3c2-c2ccc(C)cc2)cc1 | -20% | -1% | 2% | 2% | 15% | 28µM*
COc1ccc(/C=C2\SC(=O)N(CCNC(=O)CN3C(=O)NC4(CCCC4)C3=O)C2=O)cc1 | -9% | 1% | -1% | -4% | 9% | -5%
